The supplement of paper PMC10981050
Values joined by “and” are separate entries in the source; they are usually repeats but may differ in a detail not shown here. Equal entries are not always repeated. Structures can show the parent of a compound that is named as a salt.

Test system: K562
Experiment: cell viability relative to vehicle control; higher = less cytotoxic
Details: 10 µM; SRSF2 genotype: SRSF2 P95H/wt
In short: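 CRISPR-edited mutant clones and isogenic wild-type clones from four leukaemia lines were screened against Selleck bioactive, kinase and epigenetic probe libraries, with identity-inconsistent compounds excluded. Each compound was acoustically dispensed at a single 10 µM dose into 384-well plates holding 2000 cells in 50 µL medium per well. After 48 h the supernatant was removed and CellTiter-Glo luminescence was read. Viability was expressed as percent of the on-plate vehicle control and analysed in Genedata Screener.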

Row | SMILES | cell viability
1 | CCOC(=O)Nc1ccc(NCc2ccc(F)cc2)cc1N [Retigabine 2HCl] | 94.1% and 97.3%
2 | Cn1c(COP(=O)(NCCBr)NCCBr)cnc1[N+](=O)[O-] | 102% and 109%
3 | NC(=O)CN1CCCC1=O [Piracetam] | 96.1% and 103%
4 | CC(C)c1ccc2c(c1O)CC[C@H]1C3=C(CC[C@]21C)C(=O)OC3 [Triptophenolide] | 70.5% and 80.3%
5 | C#C[C@]1(O)C=C[C@H]2[C@@H]3CCC4=CC(=O)CC[C@@H]4[C@H]3CC[C@@]21CC [Gestodene] | 94.9% and 97.5%
6 | Cc1cccc(Cc2c[nH]cn2)c1C [Detomidine HCl] | 96.3% and 104%
7 | CCCN1C[C@H](CSC)C[C@@H]2c3cccc4[nH]cc(c34)C[C@H]21 [Pergolide mesylate] | 86.1% and 87.8%
8 | O=c1ccc2ccc3occc3c2o1 [Isopsoralen] | 105% and 98.7%
9 | CNCC(O)c1ccc(O)cc1 (stereo not given) [Synephrine (Oxedrine)] | 106% and 102%
10 | CCO[C@H]1O[C@@H]2O[C@@]3(C)CC[C@H]4[C@H](C)CC[C@@H]([C@H]1C)[C@@]24OO3 [Arteether] | 68.2% and 63.3%
11 | C[C@](O)(COc1ccc(C#N)cc1)C(=O)Nc1ccc(C#N)c(C(F)(F)F)c1 | 90.6% and 94.9%
12 | CCN(CC)CCOC(=O)C(O)(c1ccccc1)c1ccccc1 [Benactyzine hydrochloride] | 87.1% and 93%
13 | C[N+]1(C)CCCC(OC(=O)C(O)(c2ccccc2)c2ccccc2)C1 (stereo not given) [mepenzolate bromide] | 106% and 102%
14 | Cc1ccccc1-n1c(Cn2ncc3c(N)ncnc32)nc2cccc(C)c2c1=O | 93.5% and 98.8%
15 | C=CC[C@]1(O)CC[C@H]2[C@@H]3CCC4=CC(=O)CCC4=C3C=C[C@@]21C [Altrenogest] | 92.6% and 98.1%
16 | CN1C2CCC1CC(O)C2 (stereo not given) [Tropine] | 105% and 98.9%
17 | Cc1ccccc1-n1c(CF)nc2ccc(N)cc2c1=O [Afloqualone] | 88.1% and 90.6%
18 | CNCC(=O)c1ccc(O)c(O)c1 [Adrenalone HCl] | 97.4% and 92.4%

Row | SMILES | cell viability
19 | CC(=O)O[C@H]1C(=O)[C@@]2(C)[C@H]([C@H](OC(=O)c3ccccc3)[C@]3(O)C[C@H](O)C(C)=C1C3(C)C)[C@]1(OC(C)=O)CO[C@@H]1C[C@@H]2O | 93.5% and 95%
20 | Nc1ncnc2c1ccn2[C@@H]1O[C@H]([C@H](O)c2ccccc2)[C@@H](O)[C@H]1O | 89.1% and 85%
21 | CN1CCCCC1Cn1cc(C(=O)c2cc([N+](=O)[O-])ccc2I)c2ccccc21 (stereo not given) | 83.1% and 88.8%
22 | CC(=O)Nc1ccc(Cc2ccc(NC(C)=O)cc2)cc1 | 104% and 107%
23 | NC(=O)CN1CC(c2ccccc2)CC1=O (stereo not given) [Phenylpiracetam] | 94.8% and 94.3%
24 | CC(C)c1ccc(CO)cc1 [4-Isopropylbenzyl Alcohol] | 107% and 98.3%
25 | O=C(c1ccccc1O)c1[nH]c(Cl)c(Cl)c1-n1c(C(=O)c2ccccc2O)cc(Cl)c1Cl [Marinopyrrole A (Maritoclax)] | 12.6% and 15.9%
26 | CCN1CCN(C(=O)Cc2ccc(Nc3ncc(F)c(Nc4ccc(C(=O)Nc5ccccc5Cl)cc4)n3)cc2)CC1 [Aurora A Inhibitor I] | 0.7% and 0.51%
27 | C=C[C@H]1CN2CC[C@H]1C[C@H]2[C@H](O)c1ccnc2ccccc12 [Cinchonidine] | 87.9% and 96.3%
28 | O=c1ccc2cc(O[C@@H]3O[C@H](CO)[C@@H](O)[C@H](O)[C@H]3O)c(O)cc2o1 [Aesculin (Esculin)] | 104% and 98.9%
29 | C[N+](C)(C)CCCCCCCCCC[N+](C)(C)C [Decamethonium Bromide] | 100% and 109%
30 | CC[C@H]1CN2CC[C@H]1C[C@H]2[C@H](O)c1ccnc2ccc(OC)cc12 [Hydroquinine] | 102% and 101%
31 | O=C(O)CCCCCCCCCO [10-Hydroxydecanoic acid] | 99.2% and 97.8%
32 | COC1=CC23CCN(C)C(Cc4ccc(OC)c(O)c42)C3=CC1=O (stereo not given) [Sinoacutine] | 110% and 102%
33 | COc1ccc(C(=O)N2CCCC2=O)cc1 [Aniracetam] | 105% and 106%
34 | CC(C)=CCCC(C)(O)C1CCC2(C)C1C(O)CC1C3(C)CCC(OC4OC(CO)C(O)C(O)C4O)C(C)(C)C3CCC12C [(20R)Ginsenoside Rh2] | 90.5% and 92.8%
35 | c1cc2c(cc1[C@H]1OC[C@H]3[C@@H]1CO[C@H]3c1ccc3c(c1)OCO3)OCO2 [Asarinin] | 99.6% and 99.4%

Same assay, conditions: 10 µM; SRSF2 genotype: SRSF2 wt/wt

Row | SMILES | cell viability
36 | CCOC(=O)Nc1ccc(NCc2ccc(F)cc2)cc1N [Retigabine 2HCl] | 97.4%
37 | Cn1c(COP(=O)(NCCBr)NCCBr)cnc1[N+](=O)[O-] | 103%
38 | NC(=O)CN1CCCC1=O [Piracetam] | 98.7%
39 | CC(C)c1ccc2c(c1O)CC[C@H]1C3=C(CC[C@]21C)C(=O)OC3 [Triptophenolide] | 79.5%
40 | C#C[C@]1(O)C=C[C@H]2[C@@H]3CCC4=CC(=O)CC[C@@H]4[C@H]3CC[C@@]21CC [Gestodene] | 95.4%
41 | Cc1cccc(Cc2c[nH]cn2)c1C [Detomidine HCl] | 96.5%
42 | CCCN1C[C@H](CSC)C[C@@H]2c3cccc4[nH]cc(c34)C[C@H]21 [Pergolide mesylate] | 89.7%
43 | O=c1ccc2ccc3occc3c2o1 [Isopsoralen] | 105%
44 | CNCC(O)c1ccc(O)cc1 (stereo not given) [Synephrine (Oxedrine)] | 94.5%
45 | CCO[C@H]1O[C@@H]2O[C@@]3(C)CC[C@H]4[C@H](C)CC[C@@H]([C@H]1C)[C@@]24OO3 [Arteether] | 69%
46 | C[C@](O)(COc1ccc(C#N)cc1)C(=O)Nc1ccc(C#N)c(C(F)(F)F)c1 | 97.9%
47 | CCN(CC)CCOC(=O)C(O)(c1ccccc1)c1ccccc1 [Benactyzine hydrochloride] | 84.2%
48 | C[N+]1(C)CCCC(OC(=O)C(O)(c2ccccc2)c2ccccc2)C1 (stereo not given) [mepenzolate bromide] | 98.9%
49 | Cc1ccccc1-n1c(Cn2ncc3c(N)ncnc32)nc2cccc(C)c2c1=O | 91.3%
50 | C=CC[C@]1(O)CC[C@H]2[C@@H]3CCC4=CC(=O)CCC4=C3C=C[C@@]21C [Altrenogest] | 97.5%
51 | CN1C2CCC1CC(O)C2 (stereo not given) [Tropine] | 97.2%
52 | Cc1ccccc1-n1c(CF)nc2ccc(N)cc2c1=O [Afloqualone] | 86.5%
53 | CNCC(=O)c1ccc(O)c(O)c1 [Adrenalone HCl] | 98.3%

Row | SMILES | cell viability
54 | CC(=O)O[C@H]1C(=O)[C@@]2(C)[C@H]([C@H](OC(=O)c3ccccc3)[C@]3(O)C[C@H](O)C(C)=C1C3(C)C)[C@]1(OC(C)=O)CO[C@@H]1C[C@@H]2O | 102%
55 | Nc1ncnc2c1ccn2[C@@H]1O[C@H]([C@H](O)c2ccccc2)[C@@H](O)[C@H]1O | 79.6%
56 | CN1CCCCC1Cn1cc(C(=O)c2cc([N+](=O)[O-])ccc2I)c2ccccc21 (stereo not given) | 87.2%
57 | CC(=O)Nc1ccc(Cc2ccc(NC(C)=O)cc2)cc1 | 107%
58 | NC(=O)CN1CC(c2ccccc2)CC1=O (stereo not given) [Phenylpiracetam] | 97.6%
59 | CC(C)c1ccc(CO)cc1 [4-Isopropylbenzyl Alcohol] | 97.1%
60 | O=C(c1ccccc1O)c1[nH]c(Cl)c(Cl)c1-n1c(C(=O)c2ccccc2O)cc(Cl)c1Cl [Marinopyrrole A (Maritoclax)] | 14.3%
61 | CCN1CCN(C(=O)Cc2ccc(Nc3ncc(F)c(Nc4ccc(C(=O)Nc5ccccc5Cl)cc4)n3)cc2)CC1 [Aurora A Inhibitor I] | 15.3%
62 | C=C[C@H]1CN2CC[C@H]1C[C@H]2[C@H](O)c1ccnc2ccccc12 [Cinchonidine] | 94.8%
63 | O=c1ccc2cc(O[C@@H]3O[C@H](CO)[C@@H](O)[C@H](O)[C@H]3O)c(O)cc2o1 [Aesculin (Esculin)] | 100%
64 | C[N+](C)(C)CCCCCCCCCC[N+](C)(C)C [Decamethonium Bromide] | 111%
65 | CC[C@H]1CN2CC[C@H]1C[C@H]2[C@H](O)c1ccnc2ccc(OC)cc12 [Hydroquinine] | 103%
66 | O=C(O)CCCCCCCCCO [10-Hydroxydecanoic acid] | 100%
67 | COC1=CC23CCN(C)C(Cc4ccc(OC)c(O)c42)C3=CC1=O (stereo not given) [Sinoacutine] | 101%
68 | COc1ccc(C(=O)N2CCCC2=O)cc1 [Aniracetam] | 110%
69 | CC(C)=CCCC(C)(O)C1CCC2(C)C1C(O)CC1C3(C)CCC(OC4OC(CO)C(O)C(O)C4O)C(C)(C)C3CCC12C [(20R)Ginsenoside Rh2] | 96%
70 | c1cc2c(cc1[C@H]1OC[C@H]3[C@@H]1CO[C@H]3c1ccc3c(c1)OCO3)OCO2 [Asarinin] | 102%
